Inconclusive results are not listed. The source made the active and inactive calls.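 How the source made its calls, unless noted: active means GFP response below 50% of the DMSO control; inconclusive means fewer than 70 events counted for a yeast strain; inactive means the rest.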
Assays:
[1] = yeast TOR pathway RPL19A-GFP modulators, primary screen, cell-based, S. cerevisiae, multiplex flow cytometry (AID 1862; in the data active means percent of DMSO control GFP below about 86%;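 further: lower values mimic rapamycin by blocking the RPL19A rise seen in DMSO cells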); details: S. cerevisiae RPL19A-GFP strain, flow cytometry fluorescence, 3 h; at 10 µM; stronger effect = lower value
[2] = modulators of MEP2-GFP levels in yeast, primary screen, S. cerevisiae, multiplex flow cytometry (AID 1867;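 active means GFP response, as percent of the DMSO control, above the screen-wide mean plus 3 SD, about 139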;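 further: median GFP channel fluorescence of barcode-gated MEP2-GFP cells measured by flow cytometry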); details: S. cerevisiae MEP2-GFP strain, 3 h, at 10 µM, stronger effect = higher value, 100% means same as DMSO wells
[3] = modulators of CIT2-GFP expression in yeast, primary screen, S. cerevisiae, GFP fusion, multiplex flow cytometry (AID 1870;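 active means percent response above a set limit, the screen-wide mean plus 3 SD, cut at about 130% in these data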;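 further: barcoded CIT2-GFP strain pooled with four other GFP strains with rapamycin as positive control; median GFP fluorescence per well over plate mean of DMSO wells so 100% = DMSO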); details: 3 h, at 10 µM, stronger effect = higher value
[4] = modulators of LAP4-GFP expression in yeast, primary screen, S. cerevisiae, multiplex flow cytometry (AID 1873;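 active means GFP signal, as percent of the solvent control, above the screen mean plus 3 SD, about 149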); details: 3 h, at 10 µM, stronger effect = higher value
[5] = modulators of AGP1-GFP expression in yeast TOR pathway, primary screen, cell-based, multiplex flow cytometry, S. cerevisiae (AID 1887;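 active means GFP signal above the screen-wide mean plus 3 SD, that is over about 124.5% of the solvent control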;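 further: AGP1-GFP fusion strain of S. cerevisiae within a five-strain barcoded multiplex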); details: 3 h, at 10 µM, stronger effect = higher value
[6] = RPL19A-GFP modulators, yeast TOR pathway, confirmation, cell-based, S. cerevisiae, flow cytometry, cherry picks, mother/daughter gates (AID 2270); details: S. cerevisiae RPL19A-GFP strain, 3 h, at 10 µM, stronger effect = lower value, 100 = same GFP as DMSO wells
[7] = LAP4-GFP expression modulators in yeast, confirmation, cell-based, cherry picks, flow cytometry, mother/daughter gates (AID 2271;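 active means GFP response above 150% of the DMSO control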;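 further: ratio of sample to DMSO plate mean so 100% equals DMSO level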); details: S. cerevisiae LAP4-GFP strain, 3 h, at 10 µM, stronger effect = higher value, 100 means same as DMSO control
[8] = modulators of MEP2-GFP levels in yeast, confirmation, S. cerevisiae, flow cytometry GFP, cherry picks (AID 2272;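 active means GFP response above 150% of the DMSO control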;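 further: ratio of well signal to plate DMSO mean so 100% equals DMSO level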); details: S. cerevisiae MEP2-GFP strain, 3 h, at 10 µM, stronger effect = higher value
[9] = modulators of CIT2-GFP expression in yeast, confirmation, S. cerevisiae, GFP fusion, cherry picks, mother/daughter gates (AID 2274;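 active means GFP response above 150% of the DMSO level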); details: S. cerevisiae CIT2-GFP strain, flow cytometry, 3 h, at 10 µM, stronger effect = higher value
[10] = inhibitors of CD8+ T cell-vesicle binding, pilot screen, LFA-1/ICAM-1 modulator project, MLPCN validation set, flow cytometry (AID 2523;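 active means response below a set limit, under 55% cells CD8-positive and vesicle-bound, and CD8 cells' 90th-percentile brightness under 279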;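 on vesicle binding response: mean PE anti-B7-1 fluorescence of CD8+ cells relative to row control; 100% = QL9-loaded vesicles with DMSO vehicle in the same plate row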); details: 2C mouse CD8+ T cells, at 7 µM, stronger effect = lower value; double positive events: measured here: CD8+/vesicle+ event percentage
[11] = biological target: Integrin beta-1 (Homo sapiens) + Integrin alpha-4 (Homo sapiens) (UniProt P13612+P05556); experiment: inhibition of HUTS-21 binding to VLA-4, pilot screen, VLA-4 allosteric modulator project, U937 cells, HUTS-21 mAb, flow cytometry, validation set (AID 2674;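 active means inhibition above 50%, about 3 SD of the validation set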;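 further: antibody binding induced by the VLA-4 ligand LDV present at three times its Kd; 0% = LDV ligand with antibody and no compound and 100% = antibody without LDV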); details: HUTS-21 LIBS mAb binding, at 6.7 µM, stronger effect = higher value, binding induced by LDV ligand
[12] = superoxide lowering in aged yeast cells, pilot screen, validation compound set (AID 2706;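 active means superoxide response below 65% of plate, a cut near 3 SD across the whole screen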;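 further: yeast exposed to compound for one week at 30 degrees C before staining; 100% = mean of all compound wells on the same plate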); details: S. cerevisiae aging, superoxide DHE fluorescence; at 10 µM; stronger effect = lower value
[13] = biological target: Beta-adrenergic receptor kinase 1 (Homo sapiens) (UniProt P25098); experiment: GRK2 binders displacing RNA aptamer, biochemical, validation, human GRK2, bead flow cytometry (AID 488806;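 active means aptamer binding inhibition above 30%, about 3 SD of noise from non-fluorescent compounds; inactive means inhibition at or below 30%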); details: bead-bound GRK2, FAM-aptamer displacement, at 10 µM, stronger effect = higher value
[14] = biological target: Beta-2 adrenergic receptor (Homo sapiens) (UniProt P07550); experiment: beta2AR agonists driving receptor internalization, pilot screen, cell-based, FAP fluorogen, flow cytometry, validation set (AID 504459;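 active means percent response above 42, roughly 3 SD of non-fluorescent test compounds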;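 further: agonist-driven loss of surface beta2AR via internalization measured by FAP dye flow cytometry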); details: Am2.2-beta2AR cells, FAP surface receptor flow cytometry; at 10 µM; stronger effect = higher value
[15] = biological target: AP-2 complex subunit beta (Homo sapiens) (UniProt P63010); experiment: inhibitors of arrestin peptide binding to AP2, pilot screen, biochemical, validation set, GST-AP2 beads, flow cytometry (AID 504541;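 active means inhibition above 54%, about 3 SD of non-fluorescent compounds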;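 further: AP2 carries R879A mutation and is captured from E. coli lysate; bead-bound FITC arrestin peptide fluorescence measuring arrestin peptide binding to AP2; 0% = DMSO wells and 100% = excess unlabeled arrestin peptide control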); details: FITC arrestin peptide, at 10 µM, stronger effect = higher value, AP2 beta2 appendage fragment, R879A mutant
[16] = yeast V-ATPase proton transport modulators, S. cerevisiae, pHLuorin, HTS validation (AID 504600; in the data active means response above about 15%;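 further: plate controls were DMSO for no effect and reference compound for full effect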); details: S. cerevisiae pHLuorin cytosolic pH, at 10 µM, stronger effect = higher value
[17] = test system: anti-desmoglein-3 scFv antibody binding to human DSG3; experiment: inhibitors of anti-DSG3 scFv binding to DSG3, pilot screen, biochemical, validation compound set, bead-based, flow cytometry (AID 588368;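 active means binding below the plate cutoff, the plate median minus 3 SD, with a reading above zero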;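 further: signal is the median channel fluorescence of bead-bound GFP antibody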); details: Protein G beads, DSG3-Fc, scFv-GFP binding, at 10 µM, stronger effect = lower value
[18] = inhibitors of fungal efflux pumps CDR1, CDR2, MDR1, pilot screen, validation compound set, multiplex, phenotypic (AID 588506;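 active means efflux inhibition above 0.42, the validation set average plus 4 SD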;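 further: Nile Red retained in cells so higher fluorescence means more efflux inhibition; 0 = negative control wells and 1 = enniatin B 25 µM full block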); details: S. cerevisiae pump-expressing triplex, Nile Red efflux flow cytometry; at 10 µM; stronger effect = higher value; the pumps come from Candida albicans
[19] = biological target: ATP-binding cassette sub-family B member 6 (Homo sapiens) (UniProt Q9NP58); experiment: ABCB6 transporter inhibitors, pilot screen, K562-ABCB6 cells, flow cytometry, validation set (AID 588550;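 active means inhibition above the screen-wide mean plus 3 SD, about 51%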;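 further: 0% = DMSO wells and 100% = benzethonium chloride 70 µM positive control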); details: K562-ABCB6 porphyrin accumulation, 1 h, at 10 µM, stronger effect = higher value
[20] = promoters of myeloid differentiation in arrested cells, primary screen, cell-based, GFP/MAC1 double positive, flow cytometry, validation set (AID 588685;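 active means differentiation response of at least 50%, scaled between solvent and reference control, from cells with both markers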;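 further: compound exposure lasts four days before antibody staining and flow analysis; 0% = DMSO wells and 100% = 5 µM fulvestrant positive control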); details: ER-HoxA9 marrow cells, stronger effect = higher value, normalized: vehicle 0, fulvestrant 100
[21] = measured here: daughter cell gate
[22] = measured here: mother cell gate
[23] = measured here: daughter cell gate response
[24] = measured here: mother cell gate response

ATP-binding cassette sub-family B member 6 (Homo sapiens), sequence (Q9NP58 whole entry, looked up): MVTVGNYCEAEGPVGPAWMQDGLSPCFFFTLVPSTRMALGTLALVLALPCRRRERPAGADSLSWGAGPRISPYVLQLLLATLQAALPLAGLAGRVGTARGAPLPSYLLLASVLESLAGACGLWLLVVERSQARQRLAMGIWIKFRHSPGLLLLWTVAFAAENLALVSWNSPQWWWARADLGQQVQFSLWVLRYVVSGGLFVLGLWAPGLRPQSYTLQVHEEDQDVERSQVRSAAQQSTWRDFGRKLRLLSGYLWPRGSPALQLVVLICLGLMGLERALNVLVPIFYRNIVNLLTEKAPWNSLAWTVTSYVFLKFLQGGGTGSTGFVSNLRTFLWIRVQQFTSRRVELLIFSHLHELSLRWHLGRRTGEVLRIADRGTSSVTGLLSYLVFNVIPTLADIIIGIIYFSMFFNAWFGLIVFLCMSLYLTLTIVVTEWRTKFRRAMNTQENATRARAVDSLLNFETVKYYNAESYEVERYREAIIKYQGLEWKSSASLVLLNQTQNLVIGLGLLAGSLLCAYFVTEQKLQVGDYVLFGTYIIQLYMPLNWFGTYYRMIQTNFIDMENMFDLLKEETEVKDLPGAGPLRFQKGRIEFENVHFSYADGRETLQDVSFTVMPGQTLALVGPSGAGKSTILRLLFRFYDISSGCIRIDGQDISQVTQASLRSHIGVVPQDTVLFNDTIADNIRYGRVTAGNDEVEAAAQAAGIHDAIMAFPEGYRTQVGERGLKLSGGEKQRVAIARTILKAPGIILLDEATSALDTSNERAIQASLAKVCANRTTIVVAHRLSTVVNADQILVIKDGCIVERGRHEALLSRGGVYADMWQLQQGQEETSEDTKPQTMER
Integrin beta-1 (Homo sapiens) + Integrin alpha-4 (Homo sapiens), sequence (P05556 whole entry, looked up): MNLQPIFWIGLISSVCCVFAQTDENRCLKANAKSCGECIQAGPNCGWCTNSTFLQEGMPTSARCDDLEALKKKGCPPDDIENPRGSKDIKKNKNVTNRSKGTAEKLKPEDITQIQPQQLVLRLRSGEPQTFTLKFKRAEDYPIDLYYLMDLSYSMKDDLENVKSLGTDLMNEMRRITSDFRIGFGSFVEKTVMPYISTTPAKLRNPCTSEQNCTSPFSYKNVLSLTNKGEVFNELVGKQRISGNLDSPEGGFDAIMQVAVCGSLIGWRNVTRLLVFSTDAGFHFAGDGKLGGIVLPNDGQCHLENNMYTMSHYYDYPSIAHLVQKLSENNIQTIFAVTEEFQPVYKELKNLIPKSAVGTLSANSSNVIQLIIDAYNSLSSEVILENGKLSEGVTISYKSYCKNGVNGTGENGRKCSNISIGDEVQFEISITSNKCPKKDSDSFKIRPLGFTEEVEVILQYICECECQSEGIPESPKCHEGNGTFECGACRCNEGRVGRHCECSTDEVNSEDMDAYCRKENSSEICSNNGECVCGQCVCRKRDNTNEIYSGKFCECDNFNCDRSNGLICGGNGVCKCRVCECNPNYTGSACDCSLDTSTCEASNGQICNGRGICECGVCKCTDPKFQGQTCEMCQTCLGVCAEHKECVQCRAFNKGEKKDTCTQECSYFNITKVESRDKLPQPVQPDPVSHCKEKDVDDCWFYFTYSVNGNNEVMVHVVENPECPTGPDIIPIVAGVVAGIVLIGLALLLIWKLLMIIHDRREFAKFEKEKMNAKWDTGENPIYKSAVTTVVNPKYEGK
Integrin beta-1 (Homo sapiens) + Integrin alpha-4 (Homo sapiens), sequence (P13612 whole entry, looked up): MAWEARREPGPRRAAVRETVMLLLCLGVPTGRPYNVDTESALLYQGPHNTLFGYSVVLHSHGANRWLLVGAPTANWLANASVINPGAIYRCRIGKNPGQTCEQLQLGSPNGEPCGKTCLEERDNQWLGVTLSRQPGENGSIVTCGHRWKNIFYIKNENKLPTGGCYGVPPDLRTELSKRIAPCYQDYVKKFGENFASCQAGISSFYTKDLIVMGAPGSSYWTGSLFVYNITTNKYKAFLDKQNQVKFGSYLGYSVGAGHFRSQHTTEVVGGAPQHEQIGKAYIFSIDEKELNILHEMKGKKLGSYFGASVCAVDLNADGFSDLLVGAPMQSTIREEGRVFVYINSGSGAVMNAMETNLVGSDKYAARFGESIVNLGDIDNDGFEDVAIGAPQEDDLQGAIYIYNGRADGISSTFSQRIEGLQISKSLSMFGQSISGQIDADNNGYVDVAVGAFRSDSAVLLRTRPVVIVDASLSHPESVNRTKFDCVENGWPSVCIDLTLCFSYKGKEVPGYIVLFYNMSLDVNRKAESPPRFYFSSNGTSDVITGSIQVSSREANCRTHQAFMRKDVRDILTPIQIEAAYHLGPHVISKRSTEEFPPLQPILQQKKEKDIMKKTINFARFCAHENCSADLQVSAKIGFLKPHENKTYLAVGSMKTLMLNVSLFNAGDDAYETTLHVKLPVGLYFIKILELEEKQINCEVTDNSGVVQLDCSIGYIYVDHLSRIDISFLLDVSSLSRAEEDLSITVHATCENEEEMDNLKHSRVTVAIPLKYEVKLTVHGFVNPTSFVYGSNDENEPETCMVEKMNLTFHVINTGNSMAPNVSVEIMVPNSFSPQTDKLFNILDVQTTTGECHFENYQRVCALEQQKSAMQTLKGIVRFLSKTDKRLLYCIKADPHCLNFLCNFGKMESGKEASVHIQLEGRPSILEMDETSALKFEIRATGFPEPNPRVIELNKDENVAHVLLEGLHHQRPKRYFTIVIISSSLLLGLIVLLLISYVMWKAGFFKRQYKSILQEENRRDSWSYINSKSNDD
Beta-adrenergic receptor kinase 1 (Homo sapiens), sequence (P25098 whole entry, looked up): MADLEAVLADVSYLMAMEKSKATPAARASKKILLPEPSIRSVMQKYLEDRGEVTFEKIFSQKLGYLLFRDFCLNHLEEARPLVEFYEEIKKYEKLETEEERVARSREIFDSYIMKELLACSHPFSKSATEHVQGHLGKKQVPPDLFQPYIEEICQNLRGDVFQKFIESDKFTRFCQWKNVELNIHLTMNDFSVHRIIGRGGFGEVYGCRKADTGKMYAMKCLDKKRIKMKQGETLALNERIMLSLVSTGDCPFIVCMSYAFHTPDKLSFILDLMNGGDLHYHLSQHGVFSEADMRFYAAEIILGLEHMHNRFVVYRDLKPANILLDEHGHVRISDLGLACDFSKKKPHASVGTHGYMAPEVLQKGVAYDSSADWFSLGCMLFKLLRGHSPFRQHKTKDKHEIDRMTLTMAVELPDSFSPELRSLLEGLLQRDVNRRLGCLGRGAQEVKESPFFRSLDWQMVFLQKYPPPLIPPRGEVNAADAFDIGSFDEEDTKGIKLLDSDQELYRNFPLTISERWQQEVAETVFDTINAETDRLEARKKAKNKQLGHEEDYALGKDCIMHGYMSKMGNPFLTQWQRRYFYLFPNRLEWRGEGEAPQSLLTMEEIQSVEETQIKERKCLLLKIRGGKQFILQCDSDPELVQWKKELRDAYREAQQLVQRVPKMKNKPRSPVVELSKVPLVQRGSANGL
Beta-2 adrenergic receptor (Homo sapiens), sequence (P07550 whole entry, looked up): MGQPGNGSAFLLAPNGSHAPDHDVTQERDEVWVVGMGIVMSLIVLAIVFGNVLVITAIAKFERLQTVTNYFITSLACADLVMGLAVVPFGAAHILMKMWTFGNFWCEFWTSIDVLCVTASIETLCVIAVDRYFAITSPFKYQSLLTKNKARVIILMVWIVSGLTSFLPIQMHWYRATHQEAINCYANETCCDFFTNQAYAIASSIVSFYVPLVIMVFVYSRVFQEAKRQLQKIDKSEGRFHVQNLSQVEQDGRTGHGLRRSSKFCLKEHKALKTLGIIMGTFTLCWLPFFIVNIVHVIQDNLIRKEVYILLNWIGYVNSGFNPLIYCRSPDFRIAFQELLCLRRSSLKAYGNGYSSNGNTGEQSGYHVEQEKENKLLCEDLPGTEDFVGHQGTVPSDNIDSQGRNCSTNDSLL
AP-2 complex subunit beta (Homo sapiens), sequence (P63010 whole entry, looked up, the tested form may be a part, one chain of several): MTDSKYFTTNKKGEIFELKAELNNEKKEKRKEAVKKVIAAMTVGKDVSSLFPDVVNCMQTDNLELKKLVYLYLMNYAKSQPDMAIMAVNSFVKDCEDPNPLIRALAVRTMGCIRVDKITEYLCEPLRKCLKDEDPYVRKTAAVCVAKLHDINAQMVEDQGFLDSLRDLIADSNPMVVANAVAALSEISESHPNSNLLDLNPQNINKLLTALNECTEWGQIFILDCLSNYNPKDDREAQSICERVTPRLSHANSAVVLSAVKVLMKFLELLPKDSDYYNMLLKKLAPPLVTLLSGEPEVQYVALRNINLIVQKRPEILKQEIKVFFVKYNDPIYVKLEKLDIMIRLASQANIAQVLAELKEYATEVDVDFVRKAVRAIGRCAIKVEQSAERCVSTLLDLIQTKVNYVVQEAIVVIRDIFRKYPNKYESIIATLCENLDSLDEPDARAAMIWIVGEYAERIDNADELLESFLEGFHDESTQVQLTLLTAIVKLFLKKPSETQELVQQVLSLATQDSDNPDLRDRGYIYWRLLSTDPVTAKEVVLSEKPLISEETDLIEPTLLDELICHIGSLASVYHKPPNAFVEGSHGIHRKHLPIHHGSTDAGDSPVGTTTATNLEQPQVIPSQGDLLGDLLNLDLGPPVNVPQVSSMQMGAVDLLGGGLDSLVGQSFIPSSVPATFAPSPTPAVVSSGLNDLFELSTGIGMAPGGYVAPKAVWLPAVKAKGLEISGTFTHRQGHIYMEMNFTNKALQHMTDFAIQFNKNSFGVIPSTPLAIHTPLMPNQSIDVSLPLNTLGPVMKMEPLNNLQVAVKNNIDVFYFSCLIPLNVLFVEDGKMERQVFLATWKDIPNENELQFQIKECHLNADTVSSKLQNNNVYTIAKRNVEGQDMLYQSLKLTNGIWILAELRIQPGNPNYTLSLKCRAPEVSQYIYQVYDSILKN

C[C@]12CCC(=O)C=C1[C@H](O)C[C@@H]1[C@@H]2[C@@H](O)C[C@@]2(C)[C@H]1CC[C@]2(O)C(=O)CO
101%: GFP response, % of DMSO [9, 22]
97.9%: GFP response relative to DMSO [7, 23]
inactive: percent of DMSO control GFP [1] 106% | GFP response vs DMSO [2] 105% | percent response of DMSO control [3] 102% | GFP response vs DMSO [4] 102% | GFP response, % of DMSO [5] 107% | GFP response vs DMSO [6] 99.1% | GFP response relative to DMSO [7] 97.7% | GFP response vs DMSO [8] 99.5% | GFP response, % of DMSO [9] 102% | vesicle binding response [10] 182% | inhibition [11] -10.5% | superoxide response (% of plate) [12] 98.9% | aptamer binding inhibition [13] 2% | response [14] 6.38% | inhibition [15] -21.5% | response [16] 1.8% | binding (% of control) [17] 104% | efflux inhibition (fraction of control) [18] -0.05 | inhibition [19] 3% | differentiation response [20] 5.67%
99.2%: GFP response vs DMSO [6, 22]
95.6%: GFP response relative to DMSO [7, 24]
63.9%: double positive events [10]
104%: GFP response, % of DMSO [9, 21]
99.1%: GFP response vs DMSO [6, 21]

CC(=O)Nc1ccccc1O
113%: GFP response, % of DMSO [9, 22]
61.6%: double positive events [10]
active: GFP response vs DMSO [2] 152%
105%: GFP response, % of DMSO [9, 21]
99.8%: GFP response vs DMSO [6, 22]
98.7%: GFP response relative to DMSO [7, 23]
93.1%: GFP response relative to DMSO [7, 24]
inactive: percent of DMSO control GFP [1] 87.8% | percent response of DMSO control [3] 102% | GFP response vs DMSO [4] 85.3% | GFP response, % of DMSO [5] 86.6% | GFP response vs DMSO [6] 99% | GFP response relative to DMSO [7] 93.8% | GFP response vs DMSO [8] 100% | GFP response, % of DMSO [9] 110% | vesicle binding response [10] 142% | inhibition [11] 6.46% | superoxide response (% of plate) [12] 87.6% | aptamer binding inhibition [13] 6% | response [14] 2.64% | inhibition [15] 0.05% | response [16] 0.98% | binding (% of control) [17] 101% | efflux inhibition (fraction of control) [18] -0.28 | inhibition [19] 8% | differentiation response [20] 3.28%
101%: GFP response vs DMSO [6, 21]

O=c1[nH]cc(F)c(=O)[nH]1
82.3%: GFP response vs DMSO [6, 21]
85.4%: GFP response vs DMSO [6, 22]
active: percent response of DMSO control [3] 127%
87.3%: GFP response, % of DMSO [9, 21]
93%: GFP response relative to DMSO [7, 24]
inactive: percent of DMSO control GFP [1] 90.9% | GFP response vs DMSO [2] 119% | GFP response vs DMSO [4] 77% | GFP response, % of DMSO [5] 104% | GFP response vs DMSO [6] 83.5% | GFP response relative to DMSO [7] 90% | GFP response vs DMSO [8] 101% | GFP response, % of DMSO [9] 88.5% | vesicle binding response [10] 223% | inhibition [11] -45% | superoxide response (% of plate) [12] 100% | aptamer binding inhibition [13] -3% | response [14] -17.5% | inhibition [15] -8.2% | response [16] 1.44% | binding (% of control) [17] 104% | efflux inhibition (fraction of control) [18] -0.06 | inhibition [19] 9% | differentiation response [20] -5.73%
88.8%: GFP response relative to DMSO [7, 23]
52.4%: double positive events [10]
89.8%: GFP response, % of DMSO [9, 22]

CC(=O)OCC(=O)[C@H]1CC[C@H]2[C@@H]3CCC4=CC(=O)CC[C@]4(C)[C@H]3CC[C@]12C
inactive: percent of DMSO control GFP [1] 89.1% | GFP response vs DMSO [2] 103% | percent response of DMSO control [3] 108% | GFP response vs DMSO [4] 73.2% | GFP response, % of DMSO [5] 86.3% | GFP response vs DMSO [6] 95.8% | GFP response relative to DMSO [7] 103% | GFP response vs DMSO [8] 97.5% | GFP response, % of DMSO [9] 97.8% | vesicle binding response [10] 113% | inhibition [11] -1.3% | superoxide response (% of plate) [12] 119% | aptamer binding inhibition [13] -1% | response [14] -16.7% | inhibition [15] -3.8% | response [16] -1.21% | binding (% of control) [17] 105% | efflux inhibition (fraction of control) [18] -0.28 | inhibition [19] 8% | differentiation response [20] -1.64%
96.7%: GFP response vs DMSO [6, 21]
99.3%: GFP response relative to DMSO [7, 23]
106%: GFP response relative to DMSO [7, 24]
52.1%: double positive events [10]
99.1%: GFP response, % of DMSO [9, 22]
98.3%: GFP response, % of DMSO [9, 21]
96.5%: GFP response vs DMSO [6, 22]

C[C@]12CCC(=O)C=C1CC[C@@H]1[C@@H]2[C@@H](O)C[C@@]2(C)[C@H]1CC[C@]2(O)C(=O)CO
98.3%: GFP response relative to DMSO [7, 24]
102%: GFP response vs DMSO [6, 21]
98.7%: GFP response relative to DMSO [7, 23]
58.4%: double positive events [10]
inactive: percent of DMSO control GFP [1] 108% | GFP response vs DMSO [2] 105% | percent response of DMSO control [3] 111% | GFP response vs DMSO [4] 105% | GFP response, % of DMSO [5] 111% | GFP response vs DMSO [6] 104% | GFP response relative to DMSO [7] 96.2% | GFP response vs DMSO [8] 100% | GFP response, % of DMSO [9] 104% | vesicle binding response [10] 165% | inhibition [11] 10.9% | superoxide response (% of plate) [12] 99.2% | aptamer binding inhibition [13] -2% | inhibition [15] 29.5% | response [16] -1.08% | binding (% of control) [17] 95.4% | inhibition [19] 3% | differentiation response [20] -18%
105%: GFP response, % of DMSO [9, 22]
104%: GFP response vs DMSO [6, 22]
99.7%: GFP response, % of DMSO [9, 21]

O=C(NCCN1CCN(c2ccccc2)CC1)c1cccc(Br)c1
inactive: percent of DMSO control GFP [1] 91.3% | percent response of DMSO control [3] 107% | GFP response vs DMSO [4] 88.6% | GFP response, % of DMSO [5] 91.5% | GFP response vs DMSO [6] 97% | GFP response relative to DMSO [7] 97.7% | GFP response vs DMSO [8] 102% | GFP response, % of DMSO [9] 102% | inhibition [11] 17.1% | superoxide response (% of plate) [12] 104% | aptamer binding inhibition [13] 0% | response [14] -3.55% | inhibition [15] 13.8% | response [16] -7.18% | binding (% of control) [17] 103% | efflux inhibition (fraction of control) [18] 0.05 | inhibition [19] 6% | differentiation response [20] 11.5%
100%: GFP response, % of DMSO [9, 21]
96.5%: GFP response relative to DMSO [7, 24]
98%: GFP response vs DMSO [6, 21]
active: GFP response vs DMSO [2] 158% | vesicle binding response [10] 59.1%
97.4%: GFP response vs DMSO [6, 22]
41.8%: double positive events [10]
101%: GFP response relative to DMSO [7, 23] | GFP response, % of DMSO [9, 22]
